Laboratory results: PubChem BioAssay (EPA / NIEHS)
The source made the active and inactive calls. The calls were made as follows: active = hit-call score of the fitted dose curve at least 0.9, where 1 is the maximum; inactive = score below 0.9.

Test: ATG_GATA_CIS: Attagene CIS-FACTORIAL HepG2 Assay for human GATA Binding Protein (AID 2282944)
Settings: HepG2 GATA cis-element reporter, Attagene multiplex mRNA; actives raise or lower the signal
Protocol: ATG_CIS is a cell-based, multiplexed-readout assay that uses HepG2, a human liver cell line, with measurements taken at 24 hours after chemical dosing in a 24-well plate.ATG_GATA_CIS is one of 52 assay component(s) measured or calculated from the ATG_CIS assay. It is designed to make measurements of mRNA induction, a form of inducible reporter, as detected with fluorescence intensity signals by Reverse transcription polymerase chain reaction (RT-PCR) and Capillary electrophoresis technology.Data from the assay component ATG_GATA_CIS was analyzed into 1 assay endpoint. This assay endpoint, ATG_GATA_CIS, was analyzed with bidirectional fitting relative to DMSO as the negative control and baseline of activity. Using a type of inducible reporter, measures of mRNA for gain or loss-of-signal activity can be used to understand the reporter gene at the transcription factor-level as they relate to the gene GATA1. Furthermore, this assay endpoint can be referred to as a primary readout, because this assay has produced multiple assay endpoints where this one serves a reporter gene function. To generalize the intended target to other relatable targets, this assay endpoint is annotated to the dna binding intended target family, where the subfamily is GATA proteins.
Human liver HepG2 cells are transiently transfected with multiple reporter transcription units (MRTUs) in 6-well plates using FuGene 6 reagent (Roche; 3 ml FuGene/1 mg DNA). The MRTU constructs are regulated by a cis-regulating element (promoter). […] A major difference between the CIS and TRANS system is that in CIS activities of endogenous TFs are measured, whereas the TRANS assay evaluates changes in activities of exogenous, chimeric NR-Gal4 proteins. […] At the end of 24 hour incubation, total RNA was isolated using TriZol reagent (Invitrogen). The isolated RNA is then reverse-transcribed using oligo(dT) primer and Mo-MLV reverse transcriptase (Invitrogen) with DNAse I (Ambion) treatment for 30 min. The one-tenth of the produced cDNA was amplified by PCR using Taq DNA polymerase (Invitrogen) and two reporter sequence-specific primers. The PCR products were fluorescently labeled by primer extension with 6-arboxyfluorescein (6-FAM) 5'-labeled reporter sequence-specific primer (2 min at 95 C, 20 s at 68 C and 10 min at 72 C) and these products were digested with 5U of HpaI (New England Biolabs) for 2h at 37 C. The fragments were purified using Qiaquick PCR columns (Qiagen), analyzed on an ABI 3130xL genetic analyzer (Applied Biosystems) with peak positions identified by using a set of X-rhodamine (ROX)-labeled MapMarker1000 molecular weight standards (BioVentures). The raw capillary electrophoresis data was processed using Attagraph software (Attagene).
For `Brc1ccc(Br)c(Br)c1`, the outcome was “inactive”. For `C#CC(C)(O)CC(C)C` (stereo not given), the outcome was “inactive”. For `Cc1ncc([N+](=O)[O-])n1CCO`, the outcome was “inactive”. For `OCC#CCO`, the outcome was “inactive”. In the case of `C=C(C)[C@@H]1CC=C(C)C(=O)C1`, the outcome is reported as “inactive”. With `CCCOCCO` the outcome was “inactive”. For `CCN(CCC#N)c1ccc(N=Nc2ccc([N+](=O)[O-])cc2)cc1`, the outcome was “inactive”. With `CN(C)C(=S)SC(=S)N(C)C` the outcome was “inactive”. In the case of `Cc1cccc(Nc2ccccc2)c1`, the outcome is reported as “inactive”. For `Cc1ccc(S(N)(=O)=O)cc1`, the outcome was “inactive”. With `CC(=O)CC(=O)Nc1ccccc1` the outcome was “inactive”. In the case of `C=CC(=O)OCCC#N`, the outcome is reported as “inactive”. In the case of `CCN(CC)C(=O)N(CC)CC`, the outcome is reported as “inactive”. With `CC1(C)COCN1` the outcome was “inactive”. With `CC1(C)C2=CCCC(C)(C)[C@]23CC[C@H]1C3` the outcome was “inactive”. In the case of `Nc1c(Cl)cc(Cl)cc1[N+](=O)[O-]`, the outcome is reported as “inactive”. In the case of `[Cl][Au]([Cl])[Cl]`, the outcome is reported as “inactive”. In the case of `OCC(O)c1ccccc1` (stereo not given), the outcome is reported as “inactive”. In the case of `C=COCCOCCOC=C`, the outcome is reported as “inactive”. In the case of `CS(=O)(=O)c1ccc(Cl)cc1`, the outcome is reported as “inactive”. For `O=CN1CCOCC1`, the outcome was “inactive”. With `O=C(CC(=O)c1ccccc1)c1ccccc1` the AC50 was 171 µM (active). In the case of `CC(=O)NCCO`, the outcome is reported as “inactive”. For `CC(C)C[C@H](NC(=O)OCC1c2ccccc2-c2ccccc21)C(=O)O`, the outcome was “inactive”. In the case of `CCOC(=O)CCc1ccccc1`, the outcome is reported as “inactive”. For `CC(=O)c1c(C)c([N+](=O)[O-])c(C(C)(C)C)c([N+](=O)[O-])c1C`, the outcome was “inactive”. With `Nc1ccccc1[N+](=O)[O-]` the outcome was “inactive”. With `CCC(C)=O` the outcome was “inactive”. With `C=C(C)[C@H]1CC=C(C)C(=O)C1` the outcome was “inactive”. In the case of `OC[C@H]1O[C@@H]2O[C@H]3[C@H](O)[C@@H](O)[C@@H](O[C@H]4[C@H](O)[C@@H](O)[C@@H](O[C@H]5[C@H](O)[C@@H](O)[C@@H](O[C@H]6[C@H](O)[C@@H](O)[C@@H](O[C@H]7[C@H](O)[C@@H](O)[C@@H](O[C@H]8[C@H](O)[C@@H](O)[C@@H](O[C@H]9[C@H](O)[C@@H](O)[C@@H](O[C@H]1[C@H](O)[C@H]2O)O[C@@H]9CO)O[C@@H]8CO)O[C@@H]7CO)O[C@@H]6CO)O[C@@H]5CO)O[C@@H]4CO)O[C@@H]3CO`, the outcome is reported as “inactive”. In the case of `CCCC(C)C(O)CC` (stereo not given), the outcome is reported as “inactive”. In the case of `O=C(CS)OCCOC(=O)CS`, the outcome is reported as “inactive”. In the case of `COC(=O)c1ccc(C)cc1C1=NC(C)(C(C)C)C(=O)N1` (stereo not given) (tested in a mixture with another compound), the outcome is reported as “inactive”. With `CCCCCCCCCCCCCCCC(=O)OC/C=C(C)/C=C/C=C(C)/C=C/C1=C(C)CCCC1(C)C` the outcome was “inactive”. In the case of `COc1cccc(OC)c1O`, the outcome is reported as “inactive”. With `CC(C)(C)C1=CC(=O)C(C(C)(C)C)=CC1=O` the AC50 was 68.3 µM (active). With `c1ccc2[nH]cnc2c1` the outcome was “inactive”. In the case of `NC(=S)NNC(N)=S`, the outcome is reported as “inactive”. In the case of `CC=Cc1ccc(OCC)c(O)c1`, the outcome is reported as “inactive”. With `C=Cc1ccc(C)cc1` the outcome was “inactive”.
